RecA intein inh: Mtb RecA intein splicing inhibitors, primary screen, biochemical, fluorescence, HTS. cell-free RecA intein splicing. inhibition, % (test concentration not listed). 290,000 tested, 0.75% active. AID 2221, 2009; in the data active = inhibition above about 30%; inconclusive = no clear call, values can overlap the other calls;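 note: 0% = vehicle wells and 100% = reference inhibitor control wells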
Target sequence (P9WHJ3 whole entry, looked up): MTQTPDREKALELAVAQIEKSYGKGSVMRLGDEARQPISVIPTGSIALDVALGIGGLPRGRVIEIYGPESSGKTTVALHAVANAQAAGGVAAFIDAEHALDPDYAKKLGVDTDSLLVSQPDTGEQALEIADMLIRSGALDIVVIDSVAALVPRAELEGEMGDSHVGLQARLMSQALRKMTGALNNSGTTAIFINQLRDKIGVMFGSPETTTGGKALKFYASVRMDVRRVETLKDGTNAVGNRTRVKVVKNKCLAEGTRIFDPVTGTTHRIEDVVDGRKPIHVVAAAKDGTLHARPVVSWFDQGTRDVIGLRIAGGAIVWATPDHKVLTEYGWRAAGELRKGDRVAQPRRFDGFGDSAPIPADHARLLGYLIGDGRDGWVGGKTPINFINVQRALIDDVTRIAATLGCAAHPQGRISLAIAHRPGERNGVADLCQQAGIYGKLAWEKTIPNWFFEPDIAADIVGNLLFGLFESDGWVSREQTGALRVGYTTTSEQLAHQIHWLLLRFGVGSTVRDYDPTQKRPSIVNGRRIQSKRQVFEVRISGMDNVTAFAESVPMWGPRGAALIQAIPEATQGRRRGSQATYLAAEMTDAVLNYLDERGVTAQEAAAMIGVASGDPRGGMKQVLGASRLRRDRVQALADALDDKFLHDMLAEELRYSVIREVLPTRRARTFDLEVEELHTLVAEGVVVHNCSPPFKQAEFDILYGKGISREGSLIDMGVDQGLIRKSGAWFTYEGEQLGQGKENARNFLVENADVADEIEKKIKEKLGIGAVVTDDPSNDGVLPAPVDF
Mtb betalactam: beta-lactam sensitization of Mtb H37Rv, H37Rv; M. tuberculosis H37Rv growth with meropenem, percent inhibition; inhibition, % at 25 µM; 330,000 tested, 0.27% active; call rule not given here;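 note: growth measured after seven days incubation then overnight dye step; 0% = bacteria only wells and 100% = bacteria with antibiotic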
CCHFV vOTU inh: CCHFV vOTU protease inhibitors, primary screen, biochemical, Pep-AMC substrate, fluorescence; AID 651958, 2012; inhibition, % at 11.5 µM; 370,000 tested, 0.55% active; Crimean-Congo hemorrhagic fever virus L polyprotein viral ovarian tumor (vOTU) protease …; note: 0% = vehicle wells with enzyme and 100% = no enzyme wells
GDH-TPI counter: GDH-TPI coupling enzyme inhibitors, primary screen, artefact control for M. tuberculosis FBA inhibitor project, biochemical, absorbance, full deck | GDH-TPI coupled enzyme counterscreen, NADH absorbance | inhibition, % at 4.8 µM | 360,000 tested, 1.2% active;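 note: 0% = DMSO wells and 100% = wells lacking the enzyme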
Mtb FBA inh: Mtb FBA enzyme inhibitors, primary screen, biochemical, fluorescence, strain H37Rv | Fructose-bisphosphate aldolase (Mycobacterium tuberculosis (strain ATCC 25618 / H37Rv)), … | purified M. tuberculosis FBA, fluorescence read-out | inhibition, % at 1 µM | 360,000 tested, 2.3% active; in the data active = inhibition above about 27%;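 note: 0% = vehicle and 100% = reference inhibitor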
* = called active by the depositor; i = inactive; ? = inconclusive; . = not tested or not shown; + = active, no number. Most compounds without a hit are left out; they make up all but 4.2% or so of the library. Cut-off read from the data, not from the text of the source, unless noted: active = inhibition above about 30%; inactive = the rest.

SMILES	RecA intein inh	Mtb betalactam	CCHFV vOTU inh	GDH-TPI counter	Mtb FBA inh
Nc1nnc(CC(=O)N/N=C/c2ccc([N+](=O)[O-])cc2)s1	1	-8	10	26	-4
C=CCn1c(COc2ccc(Cl)cc2)nnc1SCC(=O)c1ccc(-c2ccccc2)cc1	.	.	9	.	.
CCCCNC(=O)CC1S/C(=N/N=C/c2ccc(OC)cc2)NC1=O (configuration not stated)	0	-10	-13	33*	-2
Cc1cc(-c2nc3ncccc3o2)ccc1N	-6	-10	-257	45*	+
Cc1ccc(-n2c(Cc3cccs3)nnc2SCc2ccc([N+](=O)[O-])cc2)cc1	.	.	10	.	.
COc1ccccc1NC(=O)c1nc(S(=O)(=O)Cc2ccccc2)ncc1Cl	3	56	14	5	2
CC1=NNC(=O)/C1=C\c1cn(-c2ccccc2)nc1-c1ccc(Cl)cc1	90*	100	-9	10	0
COC(=O)C1=C(C)N(C)C(=NCc2ccc3c(c2)OCO3)NC1c1ccccc1 (configuration not stated)	.	.	-16	.	.
Cc1ccc(-c2nnc(-c3cccnc3)o2)cc1	4	-1	6	4	10
Cc1ccc(-c2cc(-c3ccccc3)nc(N)c2C#N)o1	-7	-2	-126	-2	133*
COc1cc(OC)c(C(=O)C=Cc2ccc(OC)c(OC)c2)c(OC)c1	.	.	0	35*	0
COc1ccc(/C=C(/NC(=O)c2ccccc2)c2nc3ccc(Cl)cc3[nH]2)cc1OC	6	6	-5	36*	3
COc1ccccc1C=C1SC(=S)NC1=O	.	.	-1	28	6
Cc1ccc(C)c(NC(=O)Cn2c(=O)n(-c3ccc(CC(=O)NCC4CCCO4)cc3)c(=O)c3ccccc32)c1 (configuration not stated)	0	5	-17	.	.
CC(C)(C)n1nnnc1C(c1cccs1)N(Cc1cccnc1)Cc1ccccc1Cl (configuration not stated)	35*	-4	-1	9	-8
COC(=O)Cn1c(=O)c2c(n(Cc3ccccc3)c1=O)N/C(=C/c1ccc(OC)cc1)C2=O	-1	-3	-1	41*	-1
COC(=O)c1cc2c(c3c4cc(F)ccc4n(S(=O)(=O)c4ccccc4)c13)C(=O)N(Cc1ccc(N(C)C)cc1)C2	.	.	-8	.	.
CNC(=S)N1CCN(c2c(F)cc3c(=O)c(C(=O)O)cn(C4CC4)c3c2OC)CC1C (configuration not stated)	-9	100	-1	9	14
c1ccc(CCNc2cnccn2)cc1	3	-3	-86	13	+
CC(=O)c1cc(-c2cccc([N+](=O)[O-])c2)c(=O)n2c1CCC2	.	.	-6	.	.
CC(=O)CC[C@@H]1CC[C@]2(CCCN(C(=O)c3ccco3)C2)O1	.	.	-7	.	.
O=[N+]([O-])c1cccc(/C=N/Nc2nccnc2Cl)c1	-17	-8	9	37*	1
CC1=CC=CN2C1=NC(=O)CC2(C)C(=O)N(CC(=O)NC1CCCC1)Cc1ccccc1 (configuration not stated)	-1	-3	-83	10	152*
COC(=O)[C@@]12CCCCC3=C1N(CCC3)C(=O)[C@H]2CC(=O)N1CCOCC1	.	.	2	.	.
Cc1ccc(C(=O)NCc2ccc3c(c2)OCO3)c(C)c1	2	6	3	4	153*
SMILES	RecA intein inh	Mtb betalactam	CCHFV vOTU inh	GDH-TPI counter	Mtb FBA inh
O=S1(=O)c2ccc(Br)cc2OC[C@H](Cc2ccccc2)N1Cc1cn(CCC2OCCO2)nn1	.	.	2	.	.
CN(Cc1ccccc1)C(=O)OCc1cn(Cc2ccc(Cl)cc2)nn1	.	.	4	.	.
COc1cc(/C=C/c2nc3ccccc3s2)cc(OC)c1O	-14	70	-12	10	2
O=S1(=O)CC2c3ccccc3CN2CN1CCc1ccccc1 (configuration not stated)	.	.	4	.	.
CCOC(=O)c1cnc2c(C(=O)OCC)cnn2c1N	-3	0	20	-8	6
COc1cc(OC)c(C2CC(=O)N3CN(C)CSC3=C2C#N)cc1OC (configuration not stated)	1	-1	6	7	-2
CCOC(=O)c1cc(-c2ccc(/C=C3/C(=O)NC(=O)C(C#N)=C3C)o2)ccc1Cl	11	5	1	35*	2
COc1ccccc1CNC(=O)N1CCC(c2nc3ccc(Cl)cc3[nH]2)CC1	.	.	-3	.	.
COc1ccc(S[C@]2(C(=O)N3CCN(c4ncccn4)CC3)CC(=O)N(c3ccsc3)[C@@H]2c2ccc(OC)cc2)cc1	.	.	0	.	.
CC1(c2ccccc2)CC(C)(C)N(C(=O)C2CCCO2)c2ccccc21 (configuration not stated)	15	0	35*	0	5
N#Cc1nc(-c2ccc(OCc3ccccc3)cc2)oc1NCc1ccco1	0	-4	8	20	7
O=C(NCc1ccco1)C1CCCN(S(=O)(=O)c2ccc([N+](=O)[O-])cc2)C1 (configuration not stated)	.	.	-5	.	.
C=CCOC(=O)N[C@H](c1cccc(OC)c1)[C@H](C)/C=C/CC(=O)OC	.	.	5	.	.
CC(=O)c1ccc(N/N=C2/CCCNC2=O)cc1	-2	22	10	36*	-2
COCCCn1c(=N)c(C(=O)NC2CCCCC2)cc2c(=O)n3ccccc3nc21	i	-13	-235	12	+
CCC(C)Nc1nc(N)c([N+](=O)[O-])c(Nc2ccccc2OC)n1 (configuration not stated)	-2	69	9	39*	2
CC1CCN(C(=O)CSc2nc(N)c3c4c(sc3n2)CN(C)CC4)CC1	-4	.	.	11	31*
COc1ccccc1/C=C/C=N/NC(=O)c1cc(-c2ccc(C)o2)[nH]n1	-3	99	5	44*	0
CCN(CC)CCCNc1nc(N)c([N+](=O)[O-])c(NCCO)n1	-4	-3	2	21	0
O=c1[nH]c(=S)n(Cc2ccc(F)cc2)c(O)c1C=NCc1cccnc1	-1	12	7	35*	-3
COc1ccc(C2CC(c3cccc(Cl)c3)=NN2c2ccc(S(N)(=O)=O)cc2)cc1 (configuration not stated)	.	.	-99	19	141*
COc1ccc(OC)c(C2C(C#N)=C(N)Oc3cc(C)[nH]c(=O)c32)c1 (configuration not stated)	-3	-3	9	11	-4
Cn1c(=O)c2cc(NC(=O)CCc3ccccc3)ccc2n1Cc1cccc(C(F)(F)F)c1	.	.	-47	15	127*
CCOC(=O)c1oc2ccccc2c1NC(=O)CN1CCN(C)CC1	-1	-3	2	0	2
COCCNC(=S)N(CCN(C)C)Cc1cc2cc3c(cc2[nH]c1=O)OCO3	2	-3	-58	10	26
CC(C)c1c(O)c2c(n(-c3ccccc3)c1=O)CCCC2	3	18	-2	2	-1

High-throughput results from PubChem BioAssay.
